Wnt bcat act = activators of Wnt/beta-catenin signaling | Wnt/beta-catenin reporter cell assay, activator, plate reader | activation, % at 9.35 µM | 1.2% of 300,000 active | AID 743398; in the data active = activation above about 30%, passing the limit was not always enough; inconclusive = no clear call, values can overlap the other calls;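 note: 0% = neutral control wells and 100% = positive control wells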
hcDAF12 agonist = H. contortus DAF-12 activation, primary screen | activation, % at 6.8 µM | 1.4% of 370,000 active | HEK293 hcDAF-12 lit1-tk-luc reporter, luminescence; 0% DMSO, 100% Δ7-dafachronic acid;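 active = activation above the mean of all tested compounds plus 3 SD, cut at about 5.5% in these data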;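 note: 100% = response to 3 µM Δ7-dafachronic acid high control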
ssDAF-12 act = S. stercoralis DAF-12 activation, primary screen; HEK293 ssDAF-12/GRIP1 lit1-tk-luc reporter, luminescence; % of 3 µM dafachronic acid response; activation, % at 6.8 µM; 1% of 370,000 active; AID 652126;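 active = activation above the mean over all tested compounds plus 3 SD, cut at about 0.9% in these data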;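 note: 0% = DMSO-only wells and 100% = 3 µM delta7-dafachronic acid wells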
DAX1 StAR inh = inhibitors of DAX1 repression of SF-1 activated StAR promoter; HEK293T StAR-luciferase reporter, SF-1/DAX-1 repression relief; inhibition, % at 6.8 µM; 1.1% of 370,000 active; AID 652010;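 active = inhibition above the mean over all tested compounds plus 3 SD, cut at about 3.6% in these data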;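 note: 0% = DAX-1 cells with DMSO and 100% = cells lacking DAX-1 with DMSO; higher inhibition means more luminescence from relief of DAX-1 repression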
esBAF inh = SWI/SNF esBAF complex inhibition. mouse ES cells, Bmi1-luciferase knock-in reporter, 24 h; 100% = twice the neutral-well signal. 2% of 350,000 active. reporter increase, % at 12.5 µM; in the data active = activation above about 40%; inconclusive = no clear call, values can overlap the other calls;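 note: 0% = median of the plate's neutral control wells and 100% = double that signal; a rise in the Bmi1 reporter signal indicates esBAF inhibition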
hgDAF-12 ag = agonists of H. glycines DAF-12 nuclear receptor; 1.8% of 370,000 active; activation, % at 6.8 µM; HEK293 GAL4-hgDAF12 UAS-luciferase reporter, agonist luminescence; normalized to butyrate control; AID 687014;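 active = activation above a cutoff set at the mean of all screened compounds plus 3 SD, cut at about 10% in these data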;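 note: 0% = DMSO wells and 100% = sodium butyrate wells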
An asterisk follows results filed as active; ? = inconclusive; . = no result shown. In the library only some 4.2% were active in any assay of this set; here they are far more common.

SMILES | Wnt bcat act | hcDAF12 agonist | ssDAF-12 act | DAX1 StAR inh | esBAF inh | hgDAF-12 ag
Cc1cccc(-n2ncc3c(N4CCC5(CC4)OCCO5)ncnc32)c1 | 16 | 2 | 0 | 3 | 54* | 5
O=C(C[C@@H]1C[C@@H]2c3cc(NC(=O)C4CCC4)ccc3O[C@@H]2[C@H](CO)O1)NCc1ccccc1 | . | . | . | . | 2 | .
COc1ccc(CCNC(=O)C/C(C)=N/NC(=O)c2ccc(N)cc2)cc1OC | . | 4 | 0.9* | 1 | -4 | 6
C[C@H]1CN([C@@H](C)CO)C(=O)c2cc(Br)cnc2O[C@@H]1CN(C)Cc1ccncc1 | . | . | . | . | 6 | .
Cc1ccc(C(=O)NC(=S)Nc2ccccc2N2CCCC2)cc1[N+](=O)[O-] | -2 | 1 | 1.4* | -1 | . | -1
O=C1NC(=O)C(=Cc2ccccc2)N1 | -7 | 0 | -1 | 1 | . | -2
CCCN1C[C@H](C)[C@H](OC)CN(C)C(=O)c2ccc(NC(=O)c3ccccc3F)cc2OC[C@H]1C | . | . | . | . | 3 | .
COC(=O)c1ccc2nc(-c3ccc(Cl)cc3)c(CC3CCCCC3)n2c1 | 4 | 3 | 1 | 1 | . | 4
C[C@H](CO)N1C[C@H](C)[C@@H](CN(C)C(=O)c2cccc(F)c2)Oc2cc(-c3cccc(F)c3)ccc2S1(=O)=O | . | . | . | . | -4 | .
N#C/C(=N\Nc1ccc([N+](=O)[O-])cc1)C(=N)N1CCOCC1 | 26 | 0 | 0 | 0 | . | 4
COc1ccc2nc(NC(=O)CCNC(=O)c3ccccc3Cl)sc2c1 | 0 | -1 | -1 | 1 | . | -2
C[C@@H]1CCCCO[C@@H](CN(C)C(=O)Cc2ccccc2)[C@H](C)CN([C@@H](C)CO)C(=O)c2cc(NS(=O)(=O)c3ccccc3)ccc2O1 | . | . | . | . | 15 | .
CN1C(=O)c2cc(NC(=O)c3ccc(Cl)cc3)ccc2OC[C@@H]2O[C@H](CC(=O)NCc3cccc(F)c3)CC[C@H]21 | . | . | . | . | -8 | .
CCOc1ccc(CN(C)CC(=O)Nc2cc(C)c(C)cc2[N+](=O)[O-])cc1 | -1 | 0 | -1 | 0 | 28 | 2
Cc1cc2nc(-c3cccc(NC(=O)c4ccc(Br)o4)c3)oc2cc1C | . | 2 | -1 | 0 | 9 | 4
O=C(NCC[C@H]1CC[C@H](NC(=O)C2CCC2)[C@@H](CO)O1)c1ccc(F)cc1 | . | . | . | . | 2 | .
CC(=O)c1cccc(NC(=S)NC(=O)c2cccc(C)c2)c1 | 29 | 1 | -1 | 2 | . | 13*
COc1ccc(-c2cc(CNc3nc4cc(-c5ccccc5C)sc4c(=O)n3C)on2)cc1 | 26 | 1 | 0 | 4.3* | ? | 8
O=C(CSc1ncnc2sccc12)N1CCCCC1 | 9 | 3 | 0 | 2 | 72* | 5
C[C@H]1CN([C@@H](C)CO)C(=O)c2cc(-c3ccc(C(=O)N(C)C)cc3)cnc2O[C@@H]1CN(C)C(=O)CN(C)C | . | . | . | . | 4 | .
C[C@@H]1CCCCO[C@H](CN(C)S(C)(=O)=O)[C@@H](C)CN([C@H](C)CO)C(=O)c2cc(NC(=O)Nc3ccccc3)ccc2O1 | . | . | . | . | -5 | .
C[C@H]1CN([C@@H](C)CO)C(=O)c2cccc(NC(=O)C3CC3)c2O[C@H]1CN(C)S(=O)(=O)c1cn(C)cn1 | . | . | . | . | -1 | .
CCN(CC)S(=O)(=O)c1ccc(N2CCCCC2)c(NC(=O)/C(C#N)=C/c2ccc(OC)cc2)c1 | . | 6.3* | -1 | 0 | 4 | 0
Cc1nc2cc(-c3cccc(F)c3)nn2c(N2CCN(C(=O)c3ccco3)CC2)c1C | . | 5.8* | 1 | 0 | 43* | 4
COc1ccc(S(=O)(=O)Nc2cc(Cl)ccc2OC)cc1 | . | -1 | 2.7* | -2 | -14 | 4
SMILES | Wnt bcat act | hcDAF12 agonist | ssDAF-12 act | DAX1 StAR inh | esBAF inh | hgDAF-12 ag
CNC[C@@H]1OCCCC[C@@H](C)Oc2ccc(NC(=O)Cc3ccccc3)cc2C(=O)N([C@H](C)CO)C[C@H]1C | . | . | . | . | -14 | .
CC(=O)Nc1ccc(S(=O)(=O)NCc2cccnc2)cc1 | . | 6.0* | -2 | 0 | . | 0
O=C(N/N=C/c1cccc(OC(=O)N2CCOCC2)c1)c1cccs1 | 18 | 4 | -1 | 1 | 18 | 11*
O=C(CNC(=O)c1ccccc1F)OCc1nc2ccccc2s1 | 15 | 4 | 0 | 0 | . | 4
COc1cccc(C(=O)Nc2ccc3c(c2)C(=O)N(C)C[C@H](OC)[C@H](C)CN(CC2CC2)[C@H](C)CO3)c1 | . | . | . | . | 4 | .
Cc1cccc(NCc2ccccc2O)c1 | 11 | 2 | 0 | 0 | 14 | 1
O=C(Nc1ccc(N2CCCC2)cc1)c1cccc(Cl)c1 | 33* | 6.0* | 0 | 3 | -7 | 12*
COc1ccccc1C(=O)NC(=S)NNC(=O)c1sc2ccccc2c1Cl | 1 | 3 | 0 | 0 | . | 0
O=C(Nc1nnc(Cc2ccccc2)s1)c1ccccc1 | 0 | 0 | 0 | 1 | 70* | 7
C[N+](C)(C)CCNC(=O)c1ccccc1 | 0 | -1 | -1 | 4.1* | . | -1
CCc1ccc(NC2=CC(=O)C(=O)c3ccccc32)cc1 | 33* | 1 | 0 | -1 | . | 6
Cc1cccc(NC(=O)Nc2ccc3c(c2)N(C)C(=O)CS3)n1 | 7 | -1 | -1 | 0 | 49* | 3
COc1ccc(-n2nc3ccc(N)cc3n2)cc1 | -1 | -1 | -1 | 1 | -59 | 1
Cc1ccc(C(=O)N/N=C/c2c[nH]c3ccccc23)o1 | 4 | 6.4* | 0 | 0 | 12 | 7
CCC(CO)Oc1cc(NCc2ccccc2)c2ncn(C(C)C)c2c1 (stereo unspecified) | -3 | -1 | -1 | 0 | 60* | -1
O=[N+]([O-])c1cccc(S(=O)(=O)Nc2cccc(-c3ccc(N4CCOCC4)nn3)c2)c1 | 9 | 0 | 0 | 4.4* | 29 | 3
CCS(=O)(=O)NCC[C@@H]1CC[C@@H](NS(=O)(=O)c2cccc(F)c2)[C@H](CO)O1 | . | . | . | . | 1 | .
COc1cccc(CCNC(=O)c2cc(COc3cccc(OC)c3)on2)c1 | 16 | 1 | -1 | 0 | . | -3
CCOC(=O)CNC(=O)CSc1nnc(NC(=O)c2ccc(C)cc2)s1 | 14 | 6.4* | 0 | 2 | . | 13*
CO[C@@H]1CN(C)C(=O)c2ccc(NC(=O)C3CC3)cc2OC[C@H](C)N(Cc2nccs2)C[C@H]1C | . | . | . | . | -10 | .
C[C@@H]1CN([C@@H](C)CO)C(=O)Cc2cc(NC(=O)Nc3ccc4c(c3)OCO4)ccc2O[C@H]1CN(C)Cc1ccc(C(F)(F)F)cc1 | . | . | . | . | 1 | .
CCCCn1cnc2sc(-c3ccccc3)cc2c1=O | . | 2 | 0 | 2 | . | 10*
Cc1ccc(-c2noc(C3CCCN(C(=O)c4ccccc4)C3)n2)o1 (stereo unspecified) | . | 1 | -1 | 1 | 23 | 3
COC(=O)C(/C=N/O)NC(=O)c1ccccc1 (stereo unspecified) | -1 | 5.9* | -1 | 1 | . | 0
Cc1ccccc1C(=O)Nc1nnc(SCC(=O)NCc2ccco2)s1 | 20 | 5.9* | 0 | 8.0* | . | 12*
Cc1c(C(=O)Nc2cnccn2)oc2ccccc12 | 5 | . | . | . | 61* | .

High-throughput results from PubChem.
